Assay results taken from PMC12864922, “TDP-43 directly inhibits mRNA accumulation in neurites through modulation of mRNA stability”.
The full ranking holds about 9,900 sequences; the median of “r (bound/input frequency ratio)” is about 0.7, and the highest 2% start at about 6.5. For the sample, the highest values were picked, then their nearest neighbours and some sequences at random.

B1: ENSMUSG00000058297.291|Spock2|95:100 (ssRNA)
RNA: GGGAGUUCUACAGUCCGACGAUCGCUUCGAUAUCCGCAUGCUAAGAGAGAGAGAGAAAGAGAGAGAGAAUGAGAGAGAAUGAGAGAGAGAAUACCCGAGGGCCACCCUGAUGCCCAGGAAGAGUGAGGGCAGCCCCCACACACGUGGAAGAGGCUGGGCAGCUAGCUACUGGGGACCUUGUGCUGAGGCUUCCAGGACAAAGCCCCAGUCUGGCUCUCCCCCAGCCUCUCAGGGGCACUGGCUGGUCACAUCCACUGAGUAUUGAUCGGUUGGACUUUAGGGAAGAGCCUCCUCCUUCCCAUUCUCUUGCGGUCGCACUAGUGUGGAAUUCUCGGGUGUCAAGG
B2: ENSMUSG00000058297.292|Spock2|89:94 (ssRNA)
RNA: GGGAGUUCUACAGUCCGACGAUCGCUUCGAUAUCCGCAUGCUAAGAGAGAAAGAGAGAGAGAAUGAGAGAGAAUGAGAGAGAGAAUACCCGAGGGCCACCCUGAUGCCCAGGAAGAGUGAGGGCAGCCCCCACACACGUGGAAGAGGCUGGGCAGCUAGCUACUGGGGACCUUGUGCUGAGGCUUCCAGGACAAAGCCCCAGUCUGGCUCUCCCCCAGCCUCUCAGGGGCACUGGCUGGUCACAUCCACUGAGUAUUGAUCGGUUGGACUUUAGGGAAGAGCCUCCUCCUUCCCAUUCCUUUCCUCUUGCGGUCGCACUAGUGUGGAAUUCUCGGGUGUCAAGG
B3: ENSMUSG00000058297.294|Spock2|77:82 (ssRNA)
RNA: GGGAGUUCUACAGUCCGACGAUCGCUUCGAUAUCCGCAUGCUAAGAGAGAAUGAGAGAGAAUGAGAGAGAGAAUACCCGAGGGCCACCCUGAUGCCCAGGAAGAGUGAGGGCAGCCCCCACACACGUGGAAGAGGCUGGGCAGCUAGCUACUGGGGACCUUGUGCUGAGGCUUCCAGGACAAAGCCCCAGUCUGGCUCUCCCCCAGCCUCUCAGGGGCACUGGCUGGUCACAUCCACUGAGUAUUGAUCGGUUGGACUUUAGGGAAGAGCCUCCUCCUUCCCAUUCCUUUCUGCCACCCUGGACUCUUGCGGUCGCACUAGUGUGGAAUUCUCGGGUGUCAAGG
B4: ENSMUSG00000061578.830|Ksr2|59:63;101:105;176:180 (ssRNA)
RNA: GGGAGUUCUACAGUCCGACGAUCGCUUCGAUAUCCGCAUGCUAAUAGAAACAGCAUUCUGGCUCACAGUUUCAAAGGGCUCAGUCCAUAGCUGCCUGACUCACACAUUCUAGGCCUUUCUUGAGGCAAGUGUUCAUCAUGAUACACACAGGGUGAGGAGGAGUUUCUUCAUGGCAAACAGGAAGCAAAGAGCAAUACAGGAAAAGGUCAGGGGUGAGAACACACAUUGCCACUUCCUCCAGCUAGGACCUUUGAGCAUCACAUUGUGAAGCCAUCCAGGGACUUGGGGGUUAGGUCAGAGGUACUCUUGCGGUCGCACUAGUGUGGAAUUCUCGGGUGUCAAGG
B5: ENSMUSG00000032194.214|Kank2 (ssRNA)
RNA: GGGAGUUCUACAGUCCGACGAUCGCUUCGAUAUCCGCAUGCUAUUGUUGUUGUUUCUUUGUUUCUUUUCUUCAUAAAGAAGAAAAAGGAAACAACUUCUAGAUGUGCCUUGCGAUAGGGAGGACUUUGUCCUCUCAAGUCUCCCUGUCGUAUCCAGAUCACAGCUGAACCCACUGGGCCUUGGCGCCAAACCUCAGCAGGGCAGCAUUGAGACUCAUGGACUAAAGGAAAGUGUUCACUCUUCUAGACAAGUGGGUCUCUUGGUUUGAUGGAGUCUUACUCCGCUUGAGUUUUGUAGAAGGGGCUCUUGCGGUCGCACUAGUGUGGAAUUCUCGGGUGUCAAGG
B6: ENSMUSG00000029636.67|Wasf3|73:79;237:241 (ssRNA)
RNA: GGGAGUUCUACAGUCCGACGAUCGCUUCGAUAUCCGCAUGCUACCAUCCUGAUUUGGUGGGCUUGCCACGUAUCUGCGCAGCUGCCCCACGUCAGCUCUCUGCAAGAUCACUGGCACACACACUCAGUGAUGUCUUCCAACCAGUGGGUGAUACGUUUUCCUGUUUCUUCCCUUUGCAAAUUGAAUUCCAGGUAGAUAUGGUUGUAGAGGGGAAAGUUUAACAAAUCAGAAUGAAAUGUUUGUCUGUUUGCACACUGGGCCUGGUGGCCUCCAAGGAAAACACAACGAUCGUUUGCUUUCUCUCUCUUGCGGUCGCACUAGUGUGGAAUUCUCGGGUGUCAAGG
B7: ENSMUSG00000061578.1419|Ksr2|3:7;229:233 (ssRNA)
RNA: GGGAGUUCUACAGUCCGACGAUCGCUUCGAUAUCCGCAUGCUAAUCAUACAUCUUGAUUCUCCAUUUUCCUUCUGGACCACAUGUCUCUUCCUUUUCCUUUUUAGAUCUGUCUUGCUCUCUGUCUCUCUCACUCAUUGCCAACAUGUUGCUGGGAAAGAAUAUUUGAUUUAGAUGCCAAUCAGGAAGGCAAGUAGGAUGGAUGGAUGAGUGAGUGGAUAGGUAGGUAUAUAAAUGGAUGGAUGGGUGAUGGAUGGGUAAAUGAAUGGAUAGCAUACUGAAUGAAUGGAUGAUGGAUGAAUGGACUCUUGCGGUCGCACUAGUGUGGAAUUCUCGGGUGUCAAGG
B8: ENSMUSG00000029636.446|Wasf3 (ssRNA)
RNA: GGGAGUUCUACAGUCCGACGAUCGCUUCGAUAUCCGCAUGCUAGAUGGAUGGAUGGAUGGAUGGAUGGAUGGAUGGAUGAGUGGAUGGAUAAUAGGUUGAUGGGUGGAUAGGUAGAUGAGUGAAUAGAUAGAUAUAGAUCAGUGGGAGGAUUGGAAAGUAGGUGAAUGAAUGGAUGGCAGAUAGAUGGAUCAAUUACAGAUGGAUGGAUGCAUGGAAUAGAUAGGUGGAUGGGUGGUGGCUAGAAGGUGCCUGAGUCUGCACAUCACUGCACUGAGAAGGCAAAUGAGUACAUUAUACUAUUACUCUUGCGGUCGCACUAGUGUGGAAUUCUCGGGUGUCAAGG
B9: ENSMUSG00000029636.451|Wasf3 (ssRNA)
RNA: GGGAGUUCUACAGUCCGACGAUCGCUUCGAUAUCCGCAUGCUAUGGAUGAGUGGAUGGAUAAUAGGUUGAUGGGUGGAUAGGUAGAUGAGUGAAUAGAUAGAUAUAGAUCAGUGGGAGGAUUGGAAAGUAGGUGAAUGAAUGGAUGGCAGAUAGAUGGAUCAAUUACAGAUGGAUGGAUGCAUGGAAUAGAUAGGUGGAUGGGUGGUGGCUAGAAGGUGCCUGAGUCUGCACAUCACUGCACUGAGAAGGCAAAUGAGUACAUUAUACUAUUAGCACCAAACCCCAAGCUUCAGUAUUUAGAUCUCUUGCGGUCGCACUAGUGUGGAAUUCUCGGGUGUCAAGG

The binders below were run against TDP-43 (Homo sapiens, UniProt Q13148 1-414) (assay: RNA Bind-n-Seq with designed 260-mer pool; 25 mM Tris-HCl, 150 mM KCl, 3 mM MgCl2, BSA (printed 500 mg/mL), 20 units/mL SUPERase IN; pH not stated; 500 nM RNA pool, 1 h, 4 C; TDP-43 5, 50, 500 nM; high values mean tight binding). Settings: protein: recombinant; tags: SBP (GST cleaved off with PreScission; pGEX-GST-SBP).
Method in brief: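 Recombinant SBP-tagged TDP-43 at 5, 50 or 500 nM was captured on streptavidin beads, then incubated 1 h at 4 °C with 500 nM of an in vitro-transcribed 260-nt 3′ UTR oligo pool in 25 mM Tris-HCl, 150 mM KCl, 3 mM MgCl2, BSA and SUPERase IN. Bound RNA was washed, eluted with biotin, reverse transcribed, PCR-amplified and sequenced. Binding is R, each oligo's mapped-read-normalized abundance in the bound sample divided by its abundance in input. Duplicates used two independent protein batches.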

Sequence of TDP-43 (Q13148 whole entry): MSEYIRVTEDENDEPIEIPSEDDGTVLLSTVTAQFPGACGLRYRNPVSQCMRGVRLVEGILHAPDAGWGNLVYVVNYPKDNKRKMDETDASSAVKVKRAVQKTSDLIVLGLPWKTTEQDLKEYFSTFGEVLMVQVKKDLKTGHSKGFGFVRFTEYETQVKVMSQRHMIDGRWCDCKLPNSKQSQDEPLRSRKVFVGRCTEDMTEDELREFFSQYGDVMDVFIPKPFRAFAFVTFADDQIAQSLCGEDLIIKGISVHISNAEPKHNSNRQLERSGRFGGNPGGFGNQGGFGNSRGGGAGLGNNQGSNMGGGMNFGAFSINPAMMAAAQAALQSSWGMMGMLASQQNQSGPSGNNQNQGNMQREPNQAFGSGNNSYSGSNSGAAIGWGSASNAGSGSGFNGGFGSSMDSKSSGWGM

Binder	binding signal
B1	8.71 R (bound/input frequency ratio)
B2	5.57 R (bound/input frequency ratio)
B3	2.62 R (bound/input frequency ratio)
B4	0.325 R (bound/input frequency ratio)
B5	0.273 R (bound/input frequency ratio)
B6	1.65 R (bound/input frequency ratio)
B7	2.26 R (bound/input frequency ratio)
B8	4.56 R (bound/input frequency ratio)
B9	4.65 R (bound/input frequency ratio)
